Data as given in the supplement of paper PMC11417369.
± gives the standard deviation of the averaged measurements. Over roughly 25,000 sequences, “ln(normalized median fluorescence intensity)” has its median near 8.9; the highest 2% begin near 10. What follows is part of a selection rich in the highest values, with near analogues and random picks from the rest.

The sequences below were run on PfAP2-LT AP2 domain (GST-tagged) (assay: gcPBM binding intensity (ln(normalized median fluorescence intensity)); higher = stronger DNA binding).
Outline: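 GST-fused DNA-binding domains of P. falciparum, expressed in E. coli, were applied at about 25 μg on average for 1 h to an Agilent 4 × 180k array of primer-extended double-stranded 36-bp intergenic genomic probes and negative controls. Binding intensity is the highest Masliner-normalised natural-log median intensity across replicate spots of either probe orientation, measured with Alexa488 anti-GST antibody and a 488 nm scan.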

| Sequence | gcPBM binding intensity (ln) |
| --- | --- |
| ACATTCTATATATACACACATACATAATAAAGAAAG [CACACA_site2771] | 9.05 ± 0.4 |
| TTTGTAAAACTATATTGTACTTTTATATATCTACAA [XGTACX_site5507] | 8.56 ± 0.47 |
| TAAGACATGATATATACACACCTTGTTTTAATTTTC [CACACA_site5282] | 8.86 ± 0.45 |
| ATAATTAACAAATACACACACACACCCAGACAAAAA [CACACA_site4445] | 10.2 |
| GGAGCACCCAGACACACACACACATATATATATATA [CACACA_site336] | 10.4 ± 0.19 |
| AGTATACTCAAACACACACACACAAAAAAAAAAAAA [CACACA_site4398] | 9.88 ± 0.58 |
| TGAACACATACATACACACACACAAAAAAAAAAAAA [CACACA_site392] | 9.76 ± 0.4 |
| TTAATTTTTTTTTAAACACACATTTTTTTATTTAAG [CACACA_site2738] | 8.42 ± 0.54 |
| AACAAATACGGACACACACACACACTAGAAAAAAAA [CACACA_site4442] | 9.82 ± 0.29 |
| TATATAATTATAAGAACACACATATATATATATATA [CACACA_site2472] | 9.6 ± 0.16 |
| TACAAATATATATGCACACACATATCTGTATATGTG [CACACA_site5663] | 9.58 ± 0.26 |
| ATATATGGGGCGCAGGAAAAGAGTTTTGGAAATAAA [CACACA_negctrl_site1265] | 8.98 ± 0.55 |
| TAAAAAAAAAAAAAAACACACATATAAATATATATA [CACACA_site1243] | 8.56 ± 0.52 |
| TACATAAAATATATCACACATATAATATATATATAT [CACACA_site5834] | 8.86 ± 0.35 |
| TATAAAAATTAATATTGTACGTTTTATGAAAATAAA [XGTACX_site8237] | 8.21 ± 0.47 |
| TTTTCTATATAACAACGTACATTTATTATATTATAA [XGTACX_site6148] | 8.49 ± 0.45 |
| CATAAATTAAAACACACACACACAAAAAAAAAAAAA [CACACA_site2262] | 9.84 ± 0.33 |
| AAACAAAAAAATTGAAATAAAATGAAGTAAATGAAC [TGCATGCA_negctrl_site129] | 8.9 ± 0.66 |
| TATAAATAAAAACACACACACACATATATATATATA [CACACA_site2268] | 10.2 |
| CAATCAAAGAAACACACACACACCTAAACATAAAAG [CACACA_site2756] | 10.2 ± 0.33 |
| TTTTGGTATACGTAATTATATAATATGTTAATCAAT [CACACA_negctrl_site645] | 8.61 ± 0.36 |
| TAAAAAAAAACATGTGCACACGTTTTATCTACATAA [CACACA_site2336] | 10.1 ± 0.32 |

| Sequence | gcPBM binding intensity (ln) |
| --- | --- |
| AAAAATAAAAAAATGACACACATATATATATATATA [CACACA_site2307] | 9.85 ± 0.11 |
| TATAATATAAGGATCACACACAAACAGACATATATA [CACACA_site557] | 9.49 ± 0.37 |
| GTAATCCACAAACACACACACATACACATATATATA [CACACA_site2728] | 9.98 ± 0.19 |
| GTATATTTAAATAAAAGTACGTAAAGATATATTTAA [XGTACX_site8087] | 8.86 ± 0.57 |
| ATAAATGACAGACACACACACAAAAAAAAAAAACAA [CACACA_site2626] | 9.84 ± 0.57 |
| TTGGCATACAGACACACACACACACCCCCACATATA [CACACA_site590] | 10.09 ± 0.085 |
| CCCACTAAAAAACACACACACACACCCATATATATA [CACACA_site6140] | 10.31 ± 0.078 |
| TACGGACATACTAACGGACACACGTAAGAAAAAAAA [CACACA_site602] | 9.03 ± 0.56 |
| TAATATATATTATTATGTACATATATTGATTCCTTG [XGTACX_site6830] | 8.85 ± 0.47 |
| CATATACACGAACACACACACACACGCACAAAAAAA [CACACA_site6376] | 10.1 ± 0.24 |
| AGGATACACAGACACACACACATATATATATATATA [CACACA_site907] | 10.47 ± 0.064 |
| TTTTTCTAATTATGCACACATATCAAAATATTCAAT [CACACA_site2749] | 8.79 ± 0.46 |
| ACAAAAGGGGAATACACACACATATATAAATAAATA [CACACA_site7111] | 9.59 ± 0.6 |
| TTTGCCATAAAACACACACACATGTAAACCCCCTTT [CACACA_site1646] | 9.76 ± 0.2 |
| AGTATACACGAACACACACACACATATATAAATATA [CACACA_site6913] | 10.2 ± 0.4 |
| ATTATATATATATATACACACACATATATATATATA [CACACA_site8373] | 9.47 ± 0.25 |
| ATATATATGAAACACACACACAAAAAAAAAAAAAAA [CACACA_site3647] | 9.45 ± 0.57 |
| CACGCGAACATACATACACACACATATATATATATG [CACACA_site7951] | 9.69 ± 0.35 |
| TGATAATAAGCATACACACACACACCCAAAAAAAAA [CACACA_site721] | 10.2 ± 0.25 |
| TATTTATTAAAACACACACACACACCCACAAAATAA [CACACA_site241] | 10.04 ± 0.099 |
| CCTTTAAGCAAAAACACACACACATATATATATATA [CACACA_site348] | 9.945 ± 0.035 |
| AAAAAAAAAAAAAACACACACACAAATACAAATACA [CACACA_site414] | 9.9 ± 0.36 |
